In the library only some 2.1% were active in any assay of this set; here they are far more common.
Sa RN4220 lethal = kills Staphylococcus aureus RN4220 | 330,000 tested, 0.33% active | inhibition, % (test concentration not listed) | AID 1259311 | S. aureus RN4220 growth, OD600, 16 h; in the data active = inhibition above about 85%;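 note: plate controls were untreated cells for no effect and reference antibiotic for full effect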
PrPC TRFRET = inhibitors of human cell surface prion protein PrPC; P04156; TR-FRET read-out; inhibition, % at 13.8 µM; 370,000 tested, 0.43% active; in the data active = inhibition above about 24%; note: 0% = median of the test wells and 100% = reference compound wells
CCHF vOTU inh = CCHFV vOTU protease inhibition. Pep-AMC fluorescence. inhibition, % at 11.5 µM. AID 651958. 370,000 tested, 0.55% active; in the data active = inhibition above about 30%; note: 0% = vehicle wells with enzyme and 100% = no enzyme wells
PrP UTR inh = suppresses PrP 5' UTR mRNA reporter expression | 340,000 tested, 0.35% active | cell-based PrP 5' UTR mRNA reporter, plate reader | inhibition, % (concentration not given with the values); in the data active = inhibition above about 52%; note: 0 = median of the neutral control wells
PfHsp40 rescue = restores yeast growth despite PfHsp40 toxicity; S. cerevisiae expressing PfHsp40, growth rescue, ATP luminescence; growth rescue, % at 12.5 µM; 340,000 tested, 0.68% active; in the data active = growth rescue above about 28%, passing the limit was not always enough; inconclusive = no clear call, values can overlap the other calls;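 note: yeast W303a lacking pdr1 and pdr3 grown in galactose medium; growth measured after three days at 30 °C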
ugtP null kill = compounds lethal to S. aureus RN4220 ugtP deletion mutant; AID 1259309; 330,000 tested, 0.54% active; OD600 growth, 16 h; growth inhibition, % (test concentration not listed); in the data active = growth inhibition above about 68%;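 note: plate controls were untreated wells for no effect and antibiotic for full effect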
* = called active by the depositor; ? = inconclusive; nt = not tested or not shown.

SMILES	Sa RN4220 lethal	PrPC TRFRET	CCHF vOTU inh	PrP UTR inh	PfHsp40 rescue	ugtP null kill
COC(=O)C1=C(c2cccc(C#N)c2)CC2CCC1N2C(=O)NC1CCCCC1 (stereo unspecified)	2	nt	nt	nt	nt	2
Cc1onc(-c2c(F)cccc2Cl)c1C(=O)NC1C(=O)N2C1SC(C)(C)C2C(=O)O (stereo unspecified)	100*	nt	nt	nt	nt	100*
N#Cc1ccc(-c2nc3cc(Cl)ccc3c(=O)n2O)cc1	15	-4	-9	8	136*	-4
Cc1ccc[n+](-c2[nH]c(=O)sc2C=NNC(=O)c2ccccc2[O-])c1	5	nt	nt	nt	nt	4
COc1ccc(OCC(=O)Nc2ccc(N3CCN(C(=O)c4ccccc4)CC3)c(Cl)c2)cc1	3	7	-8	-34	39*	2
Cc1cccc(C)c1NC(=O)c1cc(-c2ccccn2)nc2ccccc12	9	-12	-7	-6	-1	5
CCN1C(=O)CSC1=NC1C2CC3CC(C2)CC1C3 (stereo unspecified)	8	-7	13	-9	-1	91*
CCCCCc1cc(O)c2c(C)cc(=O)oc2c1	-8	-1	12	-23	56*	-24
CC(=O)N(C)c1ccc(OCC(O)Cn2c(C)nc3ccccc32)cc1 (stereo unspecified)	3	10	-6	-14	0	0
COCCCNC(=O)c1cccc(S(=O)(=O)N2CC3(C)CC2CC(C)(C)C3)c1 (stereo unspecified)	nt	0	2	-18	2	nt
CCC(C)C(CNC)NCC(Cc1cccc2ccccc12)NCCc1cccc(C(F)(F)F)c1 (stereo unspecified)	101*	nt	nt	nt	nt	100*
CCOC(=O)Cc1c(Sc2ccccc2)c2ccccc2n1C	-9	0	12	-3	0	95*
O=Cc1ccc(Oc2cc(-c3ccccc3)nc(-c3ccccc3)n2)cc1	69	-9	12	-1	0	100*
Cc1ccc(S(=O)(=O)Nc2ccc(O)c3cccnc23)cc1	2	-21	26	-19	12	6
Cc1nn(C(C)C(=O)NC2C(=O)N3C(C(=O)O)=C(CSc4nnnn4C)CSC23)cc1Cl (stereo unspecified)	100*	9	-5	-9	0	99*
O=C(Nc1cccc(C(F)(F)F)c1)Oc1ccc(Cl)c2cccnc12	nt	10	7	-4	125*	nt
O=S(c1ccccc1O)S(=O)c1ccccc1O (stereo unspecified)	4	4	5	-21	144*	-3
COc1ccc(/C=C/C(=O)NCC2COc3ccccc3O2)c(OC)c1 (stereo unspecified)	-5	4	2	-41	-1	99*
CCCOc1ccc(Cc2c(Cl)nc(SC)nc2OC)cc1	-4	2	3	-11	-1	89*
COc1cc2c(cc1OC)CN(C(=O)c1ccc([N+](=O)[O-])o1)CC2	18	-22	16	9	63*	17
Cc1ccc(COc2ccc(Br)cc2C=NO)cc1	-9	nt	nt	nt	nt	100*
COc1cc([N+](=O)[O-])cc(C=NNC(=O)Cn2cncn2)c1O	3	nt	nt	nt	nt	2
Oc1c(Br)cc(Br)cc1CNc1cnc2ccccc2c1	41	0	3	-5	1	5
CCN1C(=O)CSC1=NS(=O)(=O)c1ccccc1	5	nt	nt	nt	nt	5
O=C(O)/C(=C\c1ccc2ccccc2c1)c1cccc2ccccc12	14	-4	24	4	117*	-26
SMILES	Sa RN4220 lethal	PrPC TRFRET	CCHF vOTU inh	PrP UTR inh	PfHsp40 rescue	ugtP null kill
CON=CCC(=O)c1ccc(-c2ccccc2)cc1	32	nt	nt	nt	nt	101*
CN(C)S(=O)(=O)c1ccc(C(=O)Nc2nnc(-c3ccc4c(c3)CCCC4)o2)cc1	98*	1	-1	4	-2	99*
CC1CN(C(C)CO)C(=O)c2cccc(NS(=O)(=O)c3cn(C)cn3)c2OC1CN(C)Cc1ccncc1 (stereo unspecified)	3	nt	nt	nt	nt	2
Brc1cccc(C=NNc2nn[nH]n2)c1	4	nt	nt	nt	nt	4
S=C(Nc1ccc(Cl)cc1)c1nc2ccccc2[nH]1	99*	-5	-7	-67	5	96*
Cc1ccc(S(=O)(=O)N2CCN(C(=O)N3CCCC3)CC2)cc1	4	5	-3	-9	3	7
CC(Oc1ccccc1F)C(=O)NNC(=O)CCS(=O)(=O)c1ccccc1Cl (stereo unspecified)	3	5	-4	-15	-1	-6
CC(=O)Nc1ccc(S(=O)(=O)c2ccc([N+](=O)[O-])cc2)cc1	97*	-18	9	-9	-1	72
CCC(C)NC(=O)c1c(N)n(N=Cc2cccnc2)c2nc3ccccc3nc12 (stereo unspecified)	13	nt	nt	nt	nt	-11
O=C(N/N=C/c1coc2ccccc2c1=O)c1cc(Br)ccc1O	nt	7	-11	-16	89*	nt
O=C(O)c1ccc(-c2nc(-c3ccccc3)c(-c3cccs3)[nH]2)cc1	6	-2	-47	-7	-1	10
NC1=NCC(Cc2ccc(O)cc2)N1CCCCC1CCCCC1 (stereo unspecified)	101*	nt	nt	nt	nt	100*
Oc1cc(Cl)ccc1Oc1ccc(Cl)cc1Cl	100*	-3	-1	-5	263*	100*
O=C(NN=Cc1ccc(N2CCCCC2)o1)c1ccccc1[N+](=O)[O-]	4	nt	nt	nt	nt	-2
O=C(O)c1cn(-c2ccc(F)cc2)c2cc(Cl)c(F)cc2c1=O	48	3	5	-21	2	97*
O=C(CN1C(=O)c2ccccc2C1=O)NC1CCS(=O)(=O)C1 (stereo unspecified)	nt	1	-4	nt	nt	nt
Cc1c(N=C2SCC(=O)N2N=Cc2ccccc2)c(=O)n(-c2ccccc2)n1C	-2	nt	nt	nt	nt	5
FC(F)(F)c1cccc(NC(=S)Nc2ccc(Cl)cc2Cl)c1	98*	-3	-14	1	-2	84*
CCOC(=O)c1cn(-c2ccc([N+](=O)[O-])cc2)c2cc(Cl)c([N+](=O)[O-])cc2c1=O	3	1	1	-14	-1	-2
Oc1c(Cl)c(Cl)c(Cl)c(Cl)c1Cl	100*	14	17	-24	298*	100*

High-throughput results (PubChem BioAssay)
